Assay results: PubChem BioAssay AID485314 (National Center for Advancing Translational Sciences (NCATS), 2010)
“And” between values parts separate entries of the source, which are not always exact repeats. Equal entries are not always repeated. The whole screen tested about 340,000 compounds, of which about 4,500 (1.3%) were called active. About 5% were inconclusive and are not listed. Calls follow the shape of the dose curve; as a rule, active = well fitted inhibition curve with a large enough effect; inconclusive = small, poorly fitted or top-dose-only effect, or another doubt; inactive = no such curve, though single readings can be large or run the other way. Many of the other results were omitted from the sample, so actives are more common in it than they were. Where a structure was tested more than once in an assay, its records may differ in their call.

Molecular target: DNA polymerase beta (Homo sapiens) (UniProt P06746)
Test: qHTS Assay for Inhibitors of DNA Polymerase Beta
Conditions: Pol beta primer extension/strand displacement, fluorescence kinetic; series mostly up to 114 µM; activity change, negative = inhibition: at the top concentration
How it was run: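 Pol beta (10 nM) and compounds were preincubated 15 min at room temperature, then 50 nM substrate (final) started primer extension/strand displacement. Reads were taken at 0 and 10 min; concentration-response data were fitted to a four-parameter Hill equation.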
% is scaled to controls: 0 for no effect and ±100 for the full control effect; potency is read from the fitted curve at half-maximal effect.

Row | SMILES | activity change, negative = inhibition | Potency
1 | Cc1ccc(-n2ncc3c(NCCCn4ccnc4)ncnc32)cc1Cl | 0.21% (inactive) | –
2 | Cc1ccc2nc(-c3ccncc3)cc(C(=O)Nc3ccc(OC(F)F)cc3)c2c1 | – | 8.91 µM (active)
3 | CCOC(=O)c1c(C)oc2nc(C)nc(N3CCN(c4ccc(OC)cc4)CC3)c12 | -15.6% (inactive) | –
4 | COC(=O)c1ccccc1NC(=O)C1CCN(C(=O)N2CCOc3ccccc32)CC1 | – | 89.1 µM (active)
5 | CN1C/C(=C/c2cccs2)C(=O)/C(=C\c2cccs2)C1 | 3.47% (inactive) | –
6 | CCCc1nc2sc3c(c2c(=O)n1NC(=O)CCCl)CCCC3 | -2.23% (inactive) | –
7 | O=C(CSc1nc2ccccc2nc1Cc1ccccc1)N1CCCCC1 | -23.8% (inactive) | –
8 | CCC(=O)N1CCc2cc(S(=O)(=O)NC(CC(C)C)C(=O)NCCc3cccc(C)c3)ccc21 (stereo not drawn) | -3.09% (inactive) | –
9 | CCCCCn1c(=O)[nH]c2cc(C(=O)NCCN(C)CCCC)ccc2c1=O | -2.03% (inactive) | –
10 | COc1ccc(CNC(=O)c2ccc(NC(=O)N3CC4CCCN4c4ccccc43)cc2)cc1 (stereo not drawn) | 1.31% (inactive) | –
11 | CN(C)CCCn1c(-c2ccc(Cl)cc2)csc1=Nc1ccccc1 | -17.6% (inactive) | –
12 | O=C(Nc1ccc(S(=O)(=O)Nc2nccs2)cc1)c1cc(-c2ccncc2)nc2ccccc12 | – | 15.8 µM (active)
13 | O=C(c1ccc(C(F)(F)F)cc1)C1CCCN(C(=O)c2csnn2)C1 (stereo not drawn) | 3.97% (inactive) | –
14 | COc1cccc(C(=O)Nc2ccc(-c3cc(C(F)(F)F)nn3-c3ccccc3)cc2)c1 | 10.5% (inactive) | –
15 | O=C(CCCN1C(=O)/C(=C/c2ccco2)SC1=S)Nc1ccccc1 | – | 12.6 µM (active)
16 | CN1C=CC=C/C1=C1\SC(=S)N(Cc2ccccc2)C1=O | 6.67% (inactive) | –
17 | COc1ccc(/C=C/C(=O)c2cc(Br)ccc(=O)c2O)cc1 | – | 50.1 µM (active)
18 | Cc1cccc(NC(=O)C2CC(=O)OC23CCCC3)c1 (stereo not drawn) | – | 28.2 µM (active)
19 | COc1ccc(/C=C2\SC(=S)N(CC(=O)NNC(=O)c3ccncc3)C2=O)cc1 | 29.9% (inactive) | –
20 | CCc1ccc(NC(=O)c2cc(S(=O)(=O)NC3CCCCCC3)ccc2F)cc1 | 1.54% (inactive) | –
21 | C#Cc1ccc([C@@H]2C=C(C(=O)O)O[C@H](OCCCCO)C2)cc1 | – | 28.2 µM (active)
22 | O=C(CSc1nc(=O)[nH]c2c1CCCC2)Nc1cc(C(F)(F)F)ccc1Cl | 14% (inactive) | –
23 | O=c1[nH]c(N2CCOCC2)nc2ccccc12 | -8.66% (inactive) | –
24 | COc1ccccc1-c1ccnc2[nH]n(-c3ccccc3)c(=O)c12 | -9.8% (inactive) | –

Row | SMILES | activity change, negative = inhibition | Potency
25 | Cc1ccc(N2NC(=O)/C(=C/C=C/c3ccco3)C2=O)cc1C | – | 35.5 µM (active)
26 | Cc1cccc(-n2ccnc2SCC(=O)Nc2cc(C(F)(F)F)ccc2Cl)c1 | 7.77% (inactive) | –
27 | O=C(CSc1nc2ccccc2c(=O)[nH]1)Nc1nc(-c2ccc(Br)cc2)cs1 | – | 4.47 µM (active)
28 | O=C(CC1N=C2c3ccccc3N=C(SCc3ccc(F)cc3)N2C1=O)NCc1cccs1 (stereo not drawn) | 2.97% (inactive) | –
29 | Cc1cc(C(=O)OCC(=O)NCc2ccco2)c(C)n1-c1ccccc1 | – | 22.4 µM (active)
30 | CCS(=O)(=O)C1=NSC2=NC(=O)/C(=C\c3ccc(OS(=O)(=O)c4ccccc4)cc3)C(=N)N21 | 0.694% (inactive) | –
31 | COc1ccc(OC)c(NC(=O)Cc2cccs2)c1 | – | 50.1 µM (active)
32 | COCC(=O)N1CCCC(C(=O)c2ccc(C(F)(F)F)cc2)C1 (stereo not drawn) | 23.9% (inactive) | –
33 | COC(=O)c1ccc2c(c1)N(CC(=O)Nc1ccc(C)c(C)c1)C(=O)c1ccccc1S2 | -5.63% (inactive) | –
34 | Cc1nnc(SCC(=O)Nn2cnnc2)s1 | -9.11% (inactive) | –
35 | CCOc1cccc(CC(=O)N2CCc3c([nH]c4ccccc34)C2c2ccc(OC)cc2)c1OCC (stereo not drawn) | -16.3% (inactive) | –
36 | COc1ccc(-c2c(C)c3ccc(O)c(CN4CCCC4)c3oc2=O)cc1OC | 1.07% (inactive) | –
37 | CC(=O)c1sc2nc(SCC(=O)N3CCCCC3)[nH]c(=O)c2c1C | -27% (inactive) | –
38 | CCCOc1ccc(-c2cccc(NS(=O)(=O)c3ccccc3)c2)nn1 | 0.493% (inactive) | –
39 | CCCn1c2ccccc2c2cnn(CC(=O)N3CCCC(C(=O)OCC)C3)c(=O)c21 (stereo not drawn) | -3.43% (inactive) | –
40 | CCOC(=O)c1c(C)[nH]c(CCC(=O)NCCCN2CCN(c3cccc(Cl)c3)CC2)c1C | -26.9% (inactive) | –
41 | Cc1ccn2c(Nc3ccc4c(c3)OCCO4)c(-c3ccc(C)s3)nc2c1 | 24.2% (inactive) | –
42 | N#Cc1c(N2CCCCC2)nc(N)c2c(N)nc(SCC(=O)O)cc12 | – | 35.5 µM (active)
43 | CC(=O)NC1C(Oc2ccc(C)cc2)OC2COC(c3ccco3)OC2C1O (stereo not drawn) | -3.84% (inactive) | –
44 | O=C(NCCc1ccccc1)c1ccc2c(c1)N(Cc1ccc(F)cc1)C(=O)c1ccccc1S2(=O)=O | 8.98% (inactive) | –
45 | COc1cc2ccccc2cc1C(=O)Nc1cccc(-c2nc3ccccc3o2)c1 | 1.22% (inactive) | –
46 | CNc1ccc(-c2nc(-c3ccco3)no2)cc1[N+](=O)[O-] | 10.7% (inactive) | –
47 | COC(=O)c1ccccc1NC(=O)C1CCN(S(=O)(=O)c2cc(OC)ccc2OC)CC1 | -6.7% (inactive) | –
48 | O=C(Nc1nnc(C2CC(=O)N(c3ccc(Cl)cc3)C2)s1)c1ccco1 (stereo not drawn) | -0.775% (inactive) | –

Row | SMILES | activity change, negative = inhibition | Potency
49 | Cc1c(C(=O)Nc2cccc(Cl)c2)oc2ccc(S(=O)(=O)N3CCOCC3)cc12 | 1.9% (inactive) | –
50 | COc1cccc(/C=N/Nc2ccc(Cl)nn2)c1 | -1.22% (inactive) | –
51 | CCOC(=O)C1CCN(c2csc3ccc(C)cc3c2=O)CC1 | 38.3% (inactive) | –
52 | COC(=O)c1sc2ncccc2c1-n1c(C)ccc1C | 14.6% (inactive) | –
53 | COc1ccc(-n2c(SCC(=O)Nc3ccc(Cl)c(C)c3)nc3n[nH]c(C)c3c2=N)cc1 | -7.34% (inactive) | –
54 | N#Cc1ccsc1NC(=O)CN1CCN(S(=O)(=O)c2cc(Cl)ccc2Cl)CC1 | -2.37% (inactive) | –
55 | CCOC(=O)c1c(NC(=O)COc2cc(C)ccc2C(C)C)sc(C)c1C | 0.757% (inactive) | –
56 | COc1ccccc1-c1noc(-c2ccc(NCc3ccccc3)c([N+](=O)[O-])c2)n1 | 16.2% (inactive) | –
57 | CCc1ccccc1NC(=O)CSc1nnc(-c2ccccc2)c(-c2ccccc2)n1 | 3.25% (inactive) | –
58 | CCOC(=O)c1ccc(N2C(=O)c3n[nH]c(C)c3C2c2ccc(O)c(OC)c2)cc1 (stereo not drawn) | 6.08% (inactive) | –
59 | CC(/C=C/C1(O)C(C)CC(=O)CC1(C)C)OC1OC(CO)C(O)C(O)C1O (stereo not drawn) | – | 28.2 µM (active)
60 | CCCN1CCN(C(=O)Cn2ncc3ccccc32)CC1 | – | 12.6 µM (active)
61 | CCC1C/C(=C/c2cccs2)C(=O)/C(=C/c2cccs2)C1 (stereo not drawn) | -21.1% (inactive) | –
62 | O=C(NCc1ccc2c(c1)CCN2C(=O)c1ccccc1)Nc1cc(F)ccc1F | -19% (inactive) | –
63 | CCc1ccc(CN(Cc2ccco2)C(=O)COc2ccc(Cl)c(C)c2)cc1 | 0.226% (inactive) | –
64 | CN(C(=O)c1ccc2c(c1)N(Cc1cccc(Cl)c1)C(=O)c1ccccc1S2=O)C1CCCCC1 (stereo not drawn) | 4.04% (inactive) | –
65 | CO/N=C(\C(=O)N[C@@H]1C(=O)N2C(C(=O)O)=C(COC(C)=O)CS[C@H]12)c1csc(N)n1 (stereo in doubt) | – | inactive and 25.1 µM (active)
66 | CCc1nnc(NC(=O)/C=C/c2ccc(C)o2)s1 | -10.9% (inactive) | –
67 | CCOC(=O)CCCNC(=O)COC(=O)/C=C/c1ccc2c(c1)OCO2 | 3.45% (inactive) | –
68 | Cc1cccc(N2CCN(C(=O)CCSCc3ccccc3F)CC2)c1C | -1.73% (inactive) | –
69 | O=C(COC(=O)CNC(=O)c1ccco1)Nc1ccc(F)cc1 | 3.11% (inactive) | –
70 | Cc1sc(C2C(C#N)=C(N)N(c3cccc(Cl)c3)C3=C2C(=O)CCC3)cc1CN1CCOCC1 (stereo not drawn) | 16.6% (inactive) | –
71 | O=C(NCc1ccccc1Cl)c1cccn1-c1nnc(N2CCCCC2)s1 | -19.8% (inactive) | –
72 | CCN1/C(=C/c2ccc3ccc(C)cc3[n+]2CC)Sc2ccccc21 | – | 31.6 µM (active)

Row | SMILES | activity change, negative = inhibition | Potency
73 | O=C(NCc1ccco1)c1nc2ncccn2n1 | 11.7% (inactive) | –
74 | O=C1CSC(=S)N1/N=C/c1ccc(O)c([N+](=O)[O-])c1 | – | 17.8 µM (active)
75 | CCc1ccc(NC(=O)Cn2c(=O)n(CCC(=O)NCc3ccc4c(c3)OCO4)c(=O)c3ccccc32)cc1 | 34.8% (inactive) | –
76 | COc1cccc(Cn2c(SCc3ccc(C(=O)N4CCC(C)CC4)cc3)nc3ccncc32)c1 | 0.534% (inactive) | –
77 | Cc1ccc(C2c3[nH]c4ccccc4c3CCN2C(=O)c2cccc(C)c2)cc1 (stereo not drawn) | 3.32% (inactive) | –
78 | Nc1nnnn1CC(=O)N/N=C/c1ccc(-c2cccc(Cl)c2)o1 | -21.2% (inactive) | –
79 | CCOc1ccc(OCC)c(NC(=O)CCS(=O)(=O)c2ccc(C)cc2)c1 | 8.41% (inactive) | –
80 | COc1ccc(NC(=O)CSC2=Nc3ccccc3C3=NC(CC(=O)NCc4ccccc4OC)C(=O)N23)cc1Cl (stereo not drawn) | -12% (inactive) | –
81 | O=[N+]([O-])c1cc(-c2nc(-c3ccccc3)no2)ccc1NCc1ccco1 | 1.56% (inactive) | –
82 | NC(=O)c1ccc(NC(=O)COC(=O)C(Cc2ccccc2)NC(=O)c2ccccc2)cc1 (stereo not drawn) | 21.6% (inactive) | –
83 | COCCCNC(=S)N1CCCC(c2nc3cc(C)c(C)cc3[nH]2)C1 (stereo not drawn) | – | 39.8 µM (active)
84 | Cc1ccc(C(=O)NC(C)c2ccccc2)cc1Br (stereo not drawn) | -3.8% (inactive) | –
85 | COc1ccc(-c2nc(SCC(=O)N3CCCCC3C)n[nH]2)cc1 (stereo not drawn) | 3.44% (inactive) | –
86 | Cc1c(CC(=O)N2CCN(C(=O)C3COc4ccccc4O3)CC2)c(=O)oc2c(O)c(O)ccc12 (stereo not drawn) | – | 0.794 µM (active)
87 | C=CC1C(OC2OC(CO)C(O)C(O)C2O)OC=C(C(=O)OC)C1CC1CC(=O)CC(CC(=O)CCc2ccc(O)cc2)O1 (stereo not drawn) | -1.69% (inactive) | –
88 | Cc1cc(C)c(OCC(=O)N/N=C/c2ccco2)c(C)c1 | 3.54% (inactive) | –
89 | O=C(O)c1cc(Cl)c(Cl)cc1C(=O)Nc1cccc2ncccc12 | -0.55% (inactive) | –
90 | COc1ccc(C(=O)CCC(=O)Nc2ccc(Cl)cc2)cc1 | -4.79% (inactive) | –
91 | Cc1ccc(Nc2ccc3cc(S(=O)(=O)N4CCCCC4)ccc3n2)cc1F | 16.8% (inactive) | –
92 | CCN(CC)CCOc1ccc2c(c1)C(=NNC(=O)c1ccccn1)c1cc(OCCN(CC)CC)ccc1-2 | – | 2.82 µM (active)
93 | Cc1ccc(CSc2nc3cccnc3n2Cc2ccc(C(=O)NC3CC3)cc2)cc1 | 0.704% (inactive) | –
